Results filed as inconclusive are left out. A call without a number means that no potency is given here. Values without a mark were called inactive. The source made the active and inactive calls. Calls follow the shape of the dose curve; as a rule, active = well fitted curve in the direction sought with a large enough effect; inconclusive = small, poorly fitted or top-dose-only effect, or another doubt; inactive = no such curve, though single readings can be large; an effect the other way counts as inactive or inconclusive.
Legend:
[1] = biological target: Rap guanine nucleotide exchange factor 3 (Homo sapiens) (UniProt O95398); assay: Confirmatory qHTS for antagonist of cAMP-regulated guanine nucleotide exchange factor 3 (EPAC1) (AID 1645880); also: nearly all actives have a fitted effect of over 55% in size; also: potency is read from the fitted curve at half-maximal effect
Sequence of Rap guanine nucleotide exchange factor 3 (Homo sapiens) (O95398 whole entry, looked up): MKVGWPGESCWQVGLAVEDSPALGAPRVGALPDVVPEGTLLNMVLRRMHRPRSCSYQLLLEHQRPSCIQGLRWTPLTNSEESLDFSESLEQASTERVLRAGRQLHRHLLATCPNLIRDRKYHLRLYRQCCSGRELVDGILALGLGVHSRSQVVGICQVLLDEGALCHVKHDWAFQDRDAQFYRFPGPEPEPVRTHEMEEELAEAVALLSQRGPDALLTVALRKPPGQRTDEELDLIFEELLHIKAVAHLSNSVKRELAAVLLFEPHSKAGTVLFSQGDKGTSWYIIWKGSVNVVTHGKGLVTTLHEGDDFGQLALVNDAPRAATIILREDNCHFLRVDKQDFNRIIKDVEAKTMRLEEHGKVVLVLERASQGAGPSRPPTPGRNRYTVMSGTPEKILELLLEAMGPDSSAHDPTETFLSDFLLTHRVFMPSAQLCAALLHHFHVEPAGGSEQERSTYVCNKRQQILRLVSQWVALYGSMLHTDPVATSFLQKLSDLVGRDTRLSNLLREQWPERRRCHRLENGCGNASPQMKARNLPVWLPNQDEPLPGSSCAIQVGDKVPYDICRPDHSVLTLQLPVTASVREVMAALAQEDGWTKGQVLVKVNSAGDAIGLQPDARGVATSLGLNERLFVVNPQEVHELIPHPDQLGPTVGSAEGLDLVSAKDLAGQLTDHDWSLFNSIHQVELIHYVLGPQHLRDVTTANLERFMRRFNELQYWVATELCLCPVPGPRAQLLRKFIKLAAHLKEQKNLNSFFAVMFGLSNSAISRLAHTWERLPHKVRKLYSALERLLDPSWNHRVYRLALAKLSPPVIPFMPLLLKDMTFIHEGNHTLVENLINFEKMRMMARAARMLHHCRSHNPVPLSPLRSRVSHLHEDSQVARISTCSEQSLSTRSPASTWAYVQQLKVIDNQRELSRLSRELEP
In short: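 Released BODIPY-GDP fluoresces less than Rap1-bound BODIPY-GDP; the signal is followed at 480/540 nm at 5-min intervals over 30 min, after 5 min at room temperature. Reactions contain 100 nM EPAC1, 250 nM RAP1B-BODIPY-GDP and 50 uM GDP; results are normalized to ATA and DMSO.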

[2] = biological target: Rap guanine nucleotide exchange factor 3 (Homo sapiens) (UniProt O95398); assay: Confirmatory qHTS for agonist of cAMP-regulated guanine nucleotide exchange factor 3 (EPAC1) (AID 1645881);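 also: EPAC1 catalysed release of BODIPY-GDP from Rap1B seen as fluorescence loss; nearly all actives have a fitted effect of over 75% in size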
[3] = biological target: Rap guanine nucleotide exchange factor 4 (Homo sapiens) (UniProt Q8WZA2); assay: Confirmatory qHTS for agonist of cAMP-regulated guanine nucleotide exchange factor 4 (EPAC2) (AID 1645884);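 also: nucleotide exchange releases bodipy-GDP from Rap1 and this lowers its fluorescence; nearly all actives have a fitted effect of over 65% in size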
Sequence of Rap guanine nucleotide exchange factor 4 (Homo sapiens) (Q8WZA2 whole entry, looked up): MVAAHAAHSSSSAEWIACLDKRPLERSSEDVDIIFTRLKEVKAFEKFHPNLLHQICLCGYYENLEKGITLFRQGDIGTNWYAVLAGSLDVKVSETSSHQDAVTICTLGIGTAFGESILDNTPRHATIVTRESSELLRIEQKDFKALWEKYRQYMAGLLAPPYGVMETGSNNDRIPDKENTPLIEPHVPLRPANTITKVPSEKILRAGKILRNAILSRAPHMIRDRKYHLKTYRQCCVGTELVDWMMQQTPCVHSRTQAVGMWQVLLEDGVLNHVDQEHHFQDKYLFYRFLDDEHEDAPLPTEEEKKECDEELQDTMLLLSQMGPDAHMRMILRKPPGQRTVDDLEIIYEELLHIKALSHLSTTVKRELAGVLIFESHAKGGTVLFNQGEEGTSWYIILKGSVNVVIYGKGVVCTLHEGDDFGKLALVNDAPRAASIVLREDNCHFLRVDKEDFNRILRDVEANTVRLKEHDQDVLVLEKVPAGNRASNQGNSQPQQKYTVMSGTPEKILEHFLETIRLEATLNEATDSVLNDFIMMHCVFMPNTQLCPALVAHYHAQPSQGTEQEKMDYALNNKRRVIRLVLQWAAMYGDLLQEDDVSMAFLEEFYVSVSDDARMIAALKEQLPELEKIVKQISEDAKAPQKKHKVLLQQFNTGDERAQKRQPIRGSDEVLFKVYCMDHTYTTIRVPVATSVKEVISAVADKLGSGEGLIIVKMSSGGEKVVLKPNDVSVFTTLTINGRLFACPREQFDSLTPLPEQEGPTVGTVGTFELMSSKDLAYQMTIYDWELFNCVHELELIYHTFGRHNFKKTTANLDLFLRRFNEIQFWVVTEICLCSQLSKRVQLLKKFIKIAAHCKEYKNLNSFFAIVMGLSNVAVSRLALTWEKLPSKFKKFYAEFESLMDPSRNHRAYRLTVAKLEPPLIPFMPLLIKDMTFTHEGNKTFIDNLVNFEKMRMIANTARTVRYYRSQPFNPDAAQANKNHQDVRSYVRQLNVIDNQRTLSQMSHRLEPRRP

[4] = biological target: Rap guanine nucleotide exchange factor 3 (Homo sapiens) (UniProt O95398); assay: Counterscreen qHTS for antagonist of cAMP-regulated guanine nucleotide exchange factor 3 (EPAC1) (AID 1645888)
In short: (§1)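 Rap1B–BODIPY-GDP (250 nM) with 50 uM GDP; compounds pin-transferred to 9.74 nM–152 uM final (activator) or from 7.32 nM upwards (inhibitor). Fluorescence Ex/Em 480/540 nm read at 5 and 30 min, then after adding cAMP or buffer, at room temperature.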

[5] = biological target: Rap guanine nucleotide exchange factor 4 (Homo sapiens) (UniProt Q8WZA2); assay: Confirmatory qHTS for antagonist of cAMP-regulated guanine nucleotide exchange factor 4 (EPAC2) (AID 1645885); also: nearly all actives have a fitted effect of over 25% in size; also: potency is read from the fitted curve at half-maximal effect
[6] = biological target: Rap guanine nucleotide exchange factor 3 (Homo sapiens) (UniProt O95398); assay: Counterscreen qHTS for agonist of cAMP-regulated guanine nucleotide exchange factor 3 (EPAC1) (AID 1645889); also: nearly all actives have a fitted effect of over 40% in size
In short: as §1

[7] = biological target: Tumor susceptibility gene 101 protein (Homo sapiens) (UniProt Q99816); assay: qHTS Assay for Iinhibitors of HIV-1 Budding by Blocking the Interaction of PTAP/TSG101: Hit Validation (AID 651600); also: nearly all actives have a fitted effect of over 70% in size
Sequence of Tumor susceptibility gene 101 protein (Homo sapiens) (Q99816 whole entry, looked up, the tested form may be a part): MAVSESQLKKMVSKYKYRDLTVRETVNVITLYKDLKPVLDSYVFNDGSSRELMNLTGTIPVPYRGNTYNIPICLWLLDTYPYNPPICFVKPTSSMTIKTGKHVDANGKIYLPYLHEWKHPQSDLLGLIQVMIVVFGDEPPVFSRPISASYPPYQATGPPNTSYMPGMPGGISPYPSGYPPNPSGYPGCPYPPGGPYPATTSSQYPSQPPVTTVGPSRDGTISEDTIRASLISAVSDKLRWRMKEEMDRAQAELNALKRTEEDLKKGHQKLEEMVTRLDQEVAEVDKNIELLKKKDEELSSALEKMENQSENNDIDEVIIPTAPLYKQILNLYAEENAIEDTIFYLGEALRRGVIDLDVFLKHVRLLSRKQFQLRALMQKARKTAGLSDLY
In short: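 Fluorescence polarization binding assay: Tsg101 binding domain (10 uM) mixed with compounds and FITC-labeled PTAP peptide (50 nM) in HEPES pH 7.5, 0.15 M NaCl, 0.01% Tween 20, EDTA, TCEP; 20 min at r.t.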

SMILES: Cc1cc(=O)oc2cc(OCC(=O)N3CCC(C(=O)O)(c4ccccc4)CC3)ccc12
- Potency [1]: 75.7 µM (active)
- Potency [2]: inactive
- Potency [3]: inactive
- outcome [4]: inactive

SMILES: COc1ccc(CN2C(=O)NC(=O)/C(=C/c3ccc([N+](=O)[O-])s3)C2=O)cc1
- Potency [1]: 9.53 µM (active)
- Potency [2]: inactive
- Potency [3]: inactive
- outcome [4]: inactive

SMILES: O=c1oc2ccccc2c(O)c1C(c1ccc([N+](=O)[O-])cc1)c1c(O)c2ccccc2oc1=O
- Potency [1]: 15.8 µM (active)
- Potency [2]: inactive
- activation [3]: 0% [at 17.1 µM, percent relative to cAMP agonist control]
- activity change, negative = inhibition [4]: -13.4% [at 30.8 µM]

SMILES: Cc1cc(OC(C)C(=O)N[C@H](C(=O)O)c2ccccc2)c2c3c(c(=O)oc2c1)CCC3 (stereo partly drawn)
- Potency [1]: inactive
- Potency [2]: inactive
- Potency [3]: inactive
- Potency [5]: 42.6 µM (active)
- Potency [6]: inactive

SMILES: CCN(CC)C(=O)Cn1cc(C=C2C(=O)N(C)C(=O)N(C)C2=O)c2ccccc21
- Potency [7]: inactive
- Potency [1]: 79.4 µM (active)
- Potency [2]: inactive
- activation [3]: 4.19% [at 17.1 µM, percent relative to cAMP agonist control]
- activity change, negative = inhibition [5]: 3.22% [at 12.7 µM]
- activity change, negative = inhibition [4]: -5.5% [at 30.8 µM]

Source: PubChem BioAssay (NCATS)
